The record followed here is article PMC3218832.

Some targets named below: RELARELA (p65 homodimer) (Homo sapiens, UniProt Q04206 1-307); p50p50 homodimer (Homo sapiens, UniProt P19838 7-356); RELB subunit;p50 subunit (Homo sapiens;Homo sapiens, UniProt Q01201;P19838 120-401;7-356).
What all share (assay): protein binding microarray; high values mean tight binding
Common to all, as to conditions: dsDNA, one strand shown

The next assay deals with T1, p52p52 homodimer (Homo sapiens, UniProt Q00653 4-332).
T1 sequence: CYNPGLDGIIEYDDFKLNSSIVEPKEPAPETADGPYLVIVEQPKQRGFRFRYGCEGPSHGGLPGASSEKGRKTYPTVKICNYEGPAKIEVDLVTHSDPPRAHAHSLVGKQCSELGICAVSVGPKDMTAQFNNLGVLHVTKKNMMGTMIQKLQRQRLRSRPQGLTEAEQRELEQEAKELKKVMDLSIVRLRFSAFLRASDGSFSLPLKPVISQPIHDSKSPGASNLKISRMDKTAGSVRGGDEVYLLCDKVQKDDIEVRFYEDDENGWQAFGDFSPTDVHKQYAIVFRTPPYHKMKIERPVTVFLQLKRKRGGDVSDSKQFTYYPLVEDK

The target of assay [1] is RELA (p65) subunit of heterodimer;p50 subunit (Homo sapiens;Homo sapiens, UniProt Q04206;P19838 1-307;7-356).
The target of assay [2] is RELA (p65) subunit of heterodimer;p52 subunit (Homo sapiens;Homo sapiens, UniProt Q04206;Q00653 1-307;4-332).
In the next assay the target is T2, RELB subunit;p52 subunit (Homo sapiens;Homo sapiens, UniProt Q01201;Q00653 120-401;4-332).
T2 sequence 1: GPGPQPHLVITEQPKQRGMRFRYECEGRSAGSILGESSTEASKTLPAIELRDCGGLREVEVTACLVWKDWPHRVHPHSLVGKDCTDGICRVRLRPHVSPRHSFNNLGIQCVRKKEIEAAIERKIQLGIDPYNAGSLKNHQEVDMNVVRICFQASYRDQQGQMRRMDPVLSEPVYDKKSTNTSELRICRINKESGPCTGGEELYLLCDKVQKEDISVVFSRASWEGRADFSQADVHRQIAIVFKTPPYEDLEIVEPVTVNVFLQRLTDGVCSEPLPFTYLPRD
T2 sequence 2: T1 sequence

In assay [3] the target is C-Rel subunit;p50 subunit (Homo sapiens;Homo sapiens, UniProt Q04864;P19838 1-285;7-356).
In assay [4] the target is T3, C-Rel subunit;p52 subunit (Homo sapiens;Homo sapiens, UniProt Q04864;Q00653 1-285;4-332).
T3 sequence 1: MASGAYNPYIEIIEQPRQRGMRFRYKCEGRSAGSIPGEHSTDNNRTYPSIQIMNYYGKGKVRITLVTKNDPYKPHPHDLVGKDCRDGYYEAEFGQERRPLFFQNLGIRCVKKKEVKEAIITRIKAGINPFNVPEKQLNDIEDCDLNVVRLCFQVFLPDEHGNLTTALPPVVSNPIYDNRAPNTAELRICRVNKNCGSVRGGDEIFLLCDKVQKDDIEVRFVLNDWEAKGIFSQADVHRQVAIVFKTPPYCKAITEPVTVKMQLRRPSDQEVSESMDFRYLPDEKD
T3 sequence 2: T1 sequence

Chain of p50p50 homodimer (P19838 7-356): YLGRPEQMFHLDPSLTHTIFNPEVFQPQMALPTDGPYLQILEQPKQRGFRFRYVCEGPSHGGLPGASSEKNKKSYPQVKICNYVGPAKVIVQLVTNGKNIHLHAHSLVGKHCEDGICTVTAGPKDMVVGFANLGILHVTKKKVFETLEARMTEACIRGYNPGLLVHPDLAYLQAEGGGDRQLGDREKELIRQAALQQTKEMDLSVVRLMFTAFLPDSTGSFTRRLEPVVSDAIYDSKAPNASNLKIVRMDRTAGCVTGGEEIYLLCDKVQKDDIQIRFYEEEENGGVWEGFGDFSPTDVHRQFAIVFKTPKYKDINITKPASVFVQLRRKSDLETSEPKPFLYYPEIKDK
Chain of RELARELA (p65 homodimer) (Q04206 1-307): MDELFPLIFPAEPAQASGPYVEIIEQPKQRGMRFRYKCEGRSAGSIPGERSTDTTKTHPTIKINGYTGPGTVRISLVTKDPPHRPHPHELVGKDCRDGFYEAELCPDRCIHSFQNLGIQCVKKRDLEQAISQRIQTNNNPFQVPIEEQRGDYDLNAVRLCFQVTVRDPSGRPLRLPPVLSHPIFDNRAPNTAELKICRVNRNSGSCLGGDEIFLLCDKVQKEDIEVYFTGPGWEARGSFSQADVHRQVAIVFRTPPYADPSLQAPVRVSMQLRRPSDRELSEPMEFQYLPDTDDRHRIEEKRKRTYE
Chain of RELA (p65) subunit of heterodimer;p50 subunit (Q04206 1-307, chain 1 of 2): as the sequence (Q04206 1-307) above
Chain of RELA (p65) subunit of heterodimer;p50 subunit (P19838 7-356, chain 2 of 2): as the sequence (P19838 7-356) above

On to CAGTTCTTCCC, for which the binding signal with RELARELA (p65 homodimer) is 1.2 z-score; with p50p50 homodimer, -0.0833 z-score; in the assay with p52p52 homodimer it was -0.0924 z-score; in assay [1] it was 0.385 z-score; in assay [2] it was 0.0986 z-score; with RELB subunit;p50 subunit it was -0.231 z-score. The figures for the binding signal (in the assay with RELB subunit;p52 subunit; in assay [3]; in [4]) were -0.179 z-score, 0.641 z-score and 0.366 z-score, respectively.
Regarding CGGGAACCCCC, the binding signal with RELARELA (p65 homodimer) was determined as 2.26 z-score; with p50p50 homodimer, 0.986 z-score; with p52p52 homodimer, 2.98 z-score; in assay [1], 2.47 z-score; in assay [2], 2.46 z-score; in the assay with RELB subunit;p50 subunit it was 1.67 z-score. Also, the values for the binding signal (with RELB subunit;p52 subunit; in [3]; in assay [4]) were 2.34 z-score, 2.01 z-score and 2.86 z-score, respectively.
In the case of GGGATAGTCCC, the binding signal in the assay with RELARELA (p65 homodimer) was 2.07 z-score; with p50p50 homodimer, 0.707 z-score; in the assay with p52p52 homodimer it was 2.94 z-score; in [1] it was 1.82 z-score; in [2], 2.15 z-score; with RELB subunit;p50 subunit, 1.87 z-score. In addition, the binding signal with RELB subunit;p52 subunit was 1.6 z-score; in [3] it was 1.32 z-score; in assay [4], 1.96 z-score.
With CAGATCGTCCT, the binding signal is -0.0967 z-score with RELARELA (p65 homodimer); -1.22 z-score with p50p50 homodimer; -0.471 z-score with p52p52 homodimer; -1 z-score in assay [1]; -0.796 z-score in assay [2]; -0.842 z-score with RELB subunit;p50 subunit. Further, the binding signal with RELB subunit;p52 subunit was -0.777 z-score; in [3], -1.17 z-score; in assay [4] it was -0.663 z-score.
Regarding AAGAGAGCCCC, the binding signal was -0.68 z-score with RELARELA (p65 homodimer); 0.339 z-score in the assay with p50p50 homodimer; 0.122 z-score with p52p52 homodimer; 0.109 z-score in [1]; -0.015 z-score in assay [2]; -0.0342 z-score with RELB subunit;p50 subunit. Also, the results for the binding signal (with RELB subunit;p52 subunit; in assay [3]; in assay [4]) were -0.125 z-score, 0.0932 z-score and 0.00397 z-score, respectively.
On to AAGTAGACCCT, for which the binding signal with RELARELA (p65 homodimer) was -0.746 z-score; with p50p50 homodimer it was -0.785 z-score; with p52p52 homodimer, -0.531 z-score; in [1] it was -0.711 z-score; in assay [2], -0.775 z-score; in the assay with RELB subunit;p50 subunit, -0.737 z-score. Further, the binding signal is -0.709 z-score in the assay with RELB subunit;p52 subunit, -1.17 z-score in assay [3] and -0.772 z-score in [4].
On to CAAGTTGTCCC, for which the binding signal stood at 0.644 z-score with RELARELA (p65 homodimer); 0.614 z-score in the assay with p50p50 homodimer; 0.469 z-score with p52p52 homodimer; 0.421 z-score in [1]; 0.267 z-score in assay [2]; 0.826 z-score with RELB subunit;p50 subunit. In addition, the binding signal came out at 0.446 z-score in the assay with RELB subunit;p52 subunit, 0.778 z-score in assay [3] and 0.251 z-score in [4].
In the case of AGAGATTTCCT, the binding signal with RELARELA (p65 homodimer) was 0.344 z-score; with p50p50 homodimer, -0.498 z-score; in the assay with p52p52 homodimer it was -0.5 z-score; in assay [1], -0.403 z-score; in assay [2] it was -0.389 z-score; with RELB subunit;p50 subunit, -0.762 z-score. In addition, the binding signal was -0.49 z-score with RELB subunit;p52 subunit, -0.209 z-score in assay [3] and -0.443 z-score in [4].
Consider AGGTGATTCCC, for which the binding signal was found to be 1.45 z-score with RELARELA (p65 homodimer); 0.701 z-score with p50p50 homodimer; 3.04 z-score with p52p52 homodimer; 1.59 z-score in assay [1]; 2.15 z-score in assay [2]; 1.33 z-score with RELB subunit;p50 subunit. For the same sequence, the values for the binding signal (in the assay with RELB subunit;p52 subunit; in [3]; in assay [4]) were 2.11 z-score, 1.81 z-score and 2.88 z-score, respectively.
For the sequence GAGGGCTCCCC, the binding signal is -0.357 z-score with RELARELA (p65 homodimer); 0.0285 z-score in the assay with p50p50 homodimer; -0.0309 z-score in the assay with p52p52 homodimer; 0.109 z-score in assay [1]; -0.108 z-score in assay [2]; 0.159 z-score with RELB subunit;p50 subunit. For the same sequence, the binding signal was -0.218 z-score with RELB subunit;p52 subunit, 0.253 z-score in assay [3] and 0.154 z-score in [4].
As to AAGAGGCTCCC, the binding signal with RELARELA (p65 homodimer) was -0.428 z-score; with p50p50 homodimer, -1.01 z-score; in the assay with p52p52 homodimer, -0.505 z-score; in assay [1], -0.958 z-score; in assay [2], -0.845 z-score; with RELB subunit;p50 subunit, -0.665 z-score. Also, the binding signal with RELB subunit;p52 subunit is -0.714 z-score; in [3] it was -1.12 z-score; in assay [4], -0.72 z-score.
In the case of CAGTGGTCCCC, the binding signal with RELARELA (p65 homodimer) was -0.00968 z-score; with p50p50 homodimer it was 0.538 z-score; with p52p52 homodimer it was 0.29 z-score; in assay [1], 0.247 z-score; in [2], 0.212 z-score; with RELB subunit;p50 subunit it was 0.612 z-score. Moreover, the binding signal with RELB subunit;p52 subunit is 0.412 z-score; in assay [3], 0.329 z-score; in assay [4] it was 0.0114 z-score.
Consider AAGTTCACCCC, for which the binding signal was -0.0981 z-score with RELARELA (p65 homodimer); 0.184 z-score in the assay with p50p50 homodimer; 0.0438 z-score in the assay with p52p52 homodimer; -0.0301 z-score in assay [1]; -0.0961 z-score in [2]; 0.292 z-score in the assay with RELB subunit;p50 subunit. In addition, the binding signal in the assay with RELB subunit;p52 subunit amounted to 0.317 z-score; in assay [3], 0.451 z-score; in assay [4], 0.174 z-score.
Consider CGGGAGCTCCC, for which the binding signal with RELARELA (p65 homodimer) worked out at 0.73 z-score; in the assay with p50p50 homodimer it was 0.136 z-score; in the assay with p52p52 homodimer, 0.135 z-score; in [1], 0.408 z-score; in assay [2], 0.0305 z-score; with RELB subunit;p50 subunit, 0.0766 z-score. Moreover, the binding signal was -0.106 z-score in the assay with RELB subunit;p52 subunit, -0.102 z-score in [3] and 0.192 z-score in [4].
GAGAGCCCCCC: the binding signal in the assay with RELARELA (p65 homodimer) is -1.07 z-score; in the assay with p50p50 homodimer, 1.13 z-score; with p52p52 homodimer, 0.398 z-score; in [1], 0.853 z-score; in assay [2], 0.722 z-score; with RELB subunit;p50 subunit, 0.759 z-score. The binding signal turned out to be 0.733 z-score in the assay with RELB subunit;p52 subunit, 0.773 z-score in assay [3] and 0.389 z-score in assay [4].
